The record followed here is PubChem BioAssay (NCATS).

The structures appear in SMILES notation. Inconclusive results are not listed. A call without a number means that no potency is given here. Calls of active or inactive are those of the source. Calls come from the whole dose curve; as a rule, active = well fitted inhibition curve with a large enough effect; inconclusive = small, poorly fitted or top-dose-only effect; inactive = no such curve, though single readings can be large or run the other way.
Potency is the fitted concentration of half-maximal effect.

For this experiment, the target named is Nuclear receptor ROR-gamma (Homo sapiens) (UniProt P51449). Description: qHTS assay for small molecule antagonists of the retinoid-related orphan receptor gamma (ROR-gamma) signaling pathway (AID 651802). Note: nearly all actives have a fitted effect of over 60% in size. As to conditions: ROR-gamma antagonist cell reporter assay; series mostly up to 92.2 µM. Summed up: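 Steps: cells dispensed; compound or DMSO transferred by pin tool; doxycycline added to induce the ROR response element-driven luciferase; plates held 16hr at 37C; ONE-Glo added and luminescence measured.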
Chain of Nuclear receptor ROR-gamma (Homo sapiens) (P51449 whole entry, looked up): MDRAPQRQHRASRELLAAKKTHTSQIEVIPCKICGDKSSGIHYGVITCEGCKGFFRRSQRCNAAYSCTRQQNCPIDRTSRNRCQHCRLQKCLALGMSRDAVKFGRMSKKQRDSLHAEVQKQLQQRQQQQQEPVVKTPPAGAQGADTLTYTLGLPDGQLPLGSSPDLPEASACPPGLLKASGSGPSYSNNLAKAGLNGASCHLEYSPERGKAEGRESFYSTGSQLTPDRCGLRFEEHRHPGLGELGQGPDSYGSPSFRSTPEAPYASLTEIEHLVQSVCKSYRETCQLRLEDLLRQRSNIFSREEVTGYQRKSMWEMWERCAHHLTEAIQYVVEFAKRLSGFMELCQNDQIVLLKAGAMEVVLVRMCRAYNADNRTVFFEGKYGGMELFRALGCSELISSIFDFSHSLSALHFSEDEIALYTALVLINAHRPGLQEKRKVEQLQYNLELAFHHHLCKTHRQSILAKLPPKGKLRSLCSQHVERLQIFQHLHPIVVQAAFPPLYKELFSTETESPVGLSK
In general terms: In qHTS, concentration-response curves come from the screen itself.
For `NC(N)=NC(N)=NCCc1ccccc1`, the Potency is 16.8 µM (active).
Then `Cc1nnc(NS(=O)(=O)c2ccc(N)cc2)s1`, with “inactive”.
Consider `Cc1ccnc2c1NC(=O)c1cccnc1N2C1CC1`, for which the Potency entry is “inactive”.
`CC1=NN(c2ccccc2)C(=O)C1`: the Potency result was “inactive”.
Regarding `CN(C)c1ccc(C(=C2C=CC(=[N+](C)C)C=C2)c2ccc(N(C)C)cc2)cc1`, the Potency is 2.37 µM (active).
Turning to `CC[C@H](C)C(=O)O[C@H]1C[C@@H](C)C=C2C=C[C@H](C)[C@H](CC[C@@H]3C[C@@H](O)CC(=O)O3)[C@H]21`, the Potency was 4.73 µM (active).
For `COc1ccc2cc3[n+](cc2c1OC)CCc1cc2c(cc1-3)OCO2`, the Potency result is “inactive”.
With `C[C@]12C=CC(=O)C=C1CC[C@@H]1[C@@H]2C(=O)C[C@@]2(C)[C@H]1CC[C@]2(O)C(=O)CO`, the Potency entry is “inactive”.
Then `O=C(N[C@H](CO)[C@H](O)c1ccc([N+](=O)[O-])cc1)C(Cl)Cl`, with “inactive”; and `NNC(=O)c1ccncc1`, with “inactive”.
The same measure for `Cc1cc(NS(=O)(=O)c2ccc(N)cc2)no1`: “inactive”; for `Cc1ncc([N+](=O)[O-])n1CCO`: “inactive”.
In the case of `O=C(O)c1cc(=O)[nH]c(=O)[nH]1`, the Potency entry was “inactive”.
As to `CCc1cc(C(N)=S)ccn1`, the Potency entry was “inactive”.
